We go through 12 compounds from PubChem BioAssay (NCI).

The panel holds about 83,000 compounds, 20% with a hit somewhere; the sample as a whole holds those more often.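 48-hour exposure, single concentration, 96-well plates; percent growth endpoint where 0 means no net growth. Active: below 10.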 Activity calls are given as the source filed them.

The subject of this assay is HL-60(TB) leukemia. Briefly: NCI-60 one-dose screen, 48 h (100 = growth as untreated, 0 = no growth, -100 = all killed). Particulars: 10 µM unless noted.
As to `Cc1c(-c2csc(-n3nc(C(F)(F)F)cc3C(F)(F)F)n2)no[n+]1[O-]`, the growth was 97% (inactive).

On to `COc1ccc2cc(-c3nn(-c4ccc(C(=O)O)cc4)cc3CO)ccc2c1`, for which the growth was 50.3% (inactive).

On to `CCCCN(CCCC)Cc1c(C)[nH]c2cc(OC)ccc2c1=O`, for which the growth is 94.1% (inactive).

On to `CCCCCN(CCCCC)CCCNc1c2c(nc3ccc(Cl)cc13)CCCC2`, for which the growth is 48.8% (inactive).

For the compound `CC(=O)c1cccc(Nc2ncnc3ccc(NC(=O)c4ccco4)cc23)c1`, the growth is 122% (inactive).

As for `Cc1c2ccccc2nc2c1ccc1cccnc12`, the growth is 85.8% (inactive).

As to `O=[N+]([O-])c1ccc(Oc2ccccc2Cl)c([N+](=O)[O-])c1`, the growth was -1.82% (active).

Consider `CCOC(=O)c1ccc(NC(=O)NC2=NCCS2)cc1`, for which the growth is 13.5% (inactive).

As for `CCn1cc(C2NC(=O)c3ccccc3N2)c2cccc(C)c21` (configuration not stated), the growth is -56.2% (active).

As to `CC(C)=CC[C@@H]1CC2(CC=C(C)C)C(=O)C(OC3(C(=O)c4ccccc4)C(=O)C4(CC=C(C)C)C[C@@H](CC=C(C)C)C(C)(C)C(CC=C(C)C)(C4=O)C3=O)(C(=O)c3ccccc3)C(=O)C(CC=C(C)C)(C2=O)C1(C)C` (some centres not stated), the growth is -47.7% (active).

Turning to `C=CCn1c(SCC(=O)Nc2ccc(C(=O)/C=C/c3ccc(Cl)cc3)cc2)nnc1-c1ccc(Br)cc1`, the growth is 76.2% (inactive).

`COC1C(O)CC(OC2CC(OC3CC(O[C@@H]4C(=O)c5c(cc6cc(OC7CC(OC8CC(O)C(O)C(C)O8)C(O)C(C)O7)c(C)c(O)c6c5O)CC4[C@H](OC)C(=O)O)OC(C)C3O)OC(C)C2O)OC1C` (some centres not stated): the growth was 60.5% (inactive).
